This is a sample that favours compounds with a hit; in the whole collection about 22% have one here.
cytoskel mod = modifiers of F-actin cytoskeleton organization, primary screen, imaging, HUVEC, phalloidin staining, high-content imaging. AID 836, 2007. hit rate 0.18% among 91,000. inhibition, % at 2 µM. HUVEC TNFa F-actin phalloidin imaging;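 active means inhibition above the batch mean plus 3 SD and confirmed as a hit by visual image inspection, cut at about 30% in these data, passing the limit was not always enough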
E-sel TNF inh = E-selectin induction blockers in HUVEC – imaging, immunofluorescence, high content, primary screen; HUVEC TNFa-induced E-selectin immunofluorescence; inhibition, % at 2 µM; hit rate 0.71% among 120,000;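 active means inhibition above the batch mean plus 3 SD, and confirmed as a hit on visual image review, cut at about 43% in these data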
CYP2C9 inh = blockers of cytochrome P450 2C9 activity – biochemical, luminescence, ADME assay, primary screen | hit rate 20% among 96,000 | inhibition, % at 5 µM | CYP2C9 Supersomes, luciferin-H conversion;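 active means blocking of liver enzyme CYP2C9 beyond about 50% at 5 µM, limit read from the data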
Target sequence (P11712 whole entry, looked up): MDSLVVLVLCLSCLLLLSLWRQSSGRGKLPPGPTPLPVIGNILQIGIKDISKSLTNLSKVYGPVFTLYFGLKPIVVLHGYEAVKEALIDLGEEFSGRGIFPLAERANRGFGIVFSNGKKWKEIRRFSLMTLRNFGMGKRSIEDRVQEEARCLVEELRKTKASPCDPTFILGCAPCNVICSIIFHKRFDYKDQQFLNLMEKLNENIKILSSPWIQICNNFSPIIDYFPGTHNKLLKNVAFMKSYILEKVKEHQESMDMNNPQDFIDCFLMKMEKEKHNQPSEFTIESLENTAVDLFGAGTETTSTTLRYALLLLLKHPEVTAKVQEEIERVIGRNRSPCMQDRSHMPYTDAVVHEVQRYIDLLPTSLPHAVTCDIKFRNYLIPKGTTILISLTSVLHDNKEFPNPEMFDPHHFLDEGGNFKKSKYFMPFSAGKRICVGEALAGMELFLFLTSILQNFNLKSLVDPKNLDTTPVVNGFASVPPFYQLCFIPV
CYP2C19 inh = blockers of cytochrome P450 2C19 activity – biochemical, luminescence, ADME assay, primary screen | CYP2C19 Supersomes, luciferin-H EGE luminescence, 30 min | P33261 | hit rate 21% among 96,000 | inhibition, % at 5 µM;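 active means CYP2C19 inhibition above a set limit at 5 µM in the primary screen, cut at about 50% in these data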
CYP2C9 act = human CYP2C9 activators, primary screen, biochemical, luminescence | AID 1024, 2008 | activation factor at 5 µM | recombinant CYP2C9, luciferin-H conversion; active compounds read high; factor 1 = untreated enzyme, 0 = blocked | hit rate 1.4% among 96,000;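 active means activation factor of 2 or more for CYP2C9 at a 5 µM dose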
CYP2C19 activ = human CYP2C19 activators, primary screen, biochemical, luminescence | recombinant CYP2C19, luciferin-H EGE luminescence; active compounds read high; 0 = fully inhibited enzyme, 1 = untreated enzyme | Cytochrome P450 2C19 (Homo sapiens), P33261 | activation factor at 5 µM | 96,000 tested, under 10 active;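 active means activation factor of at least 2 at 5 µM in the primary screen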
Hits are given with their value; . = inactive; / = no result shown.

SMILES	cytoskel mod	E-sel TNF inh	CYP2C9 inh	CYP2C19 inh	CYP2C9 act	CYP2C19 activ
CCC(Sc1nc(N)c(NC(=O)c2ccc(OC)c(OC)c2)c(=O)[nH]1)C(=O)OC (stereo not drawn)	.	/	.	.	.	.
Cc1sccc1C1C(C#N)=C(N)SC(N)=C1C#N	.	.	.	.	.	.
C=CCn1c(C)cc(C(=O)CSc2nnc(NC(C)C)s2)c1C	.	.	.	73	.	.
O=C(Nc1nc2c(s1)CCCC2)C1COc2ccccc2O1 (stereo not drawn)	.	/	.	.	.	.
CCOC(=O)c1cc2c(ccn2-c2ccc(F)cc2)n1CC(=O)N1CCN(C(=O)c2ccco2)CC1	.	.	.	.	.	.
COc1ccc(C(=O)Nc2ccccc2N2CCOCC2)cc1Br	/	.	/	/	/	/
COc1cccc(C(O)c2nc3ccccc3n2C(C)C)c1 (stereo not drawn)	.	.	.	91	.	.
O=C(CCSc1ccc(Cl)cc1)c1cccs1	.	/	.	.	.	.
CC(C)c1ccc2oc(=O)cc(CN3CCN(c4ccc(F)cc4)CC3)c2c1	.	.	.	.	.	.
O=C(CSc1nc2cc3ccccc3cc2[nH]1)Nc1ccc(F)cc1	.	.	68.6	.	.	.
O=C(OCc1cc2ccccc2[nH]c1=O)c1ccncc1	.	.	/	/	/	/
COc1ccc(-c2cc3ccccc3n2CC(O)CN2CCOCC2)cc1 (stereo not drawn)	/	.	63	95	.	.
Cc1ccc(-c2cc(-c3n[nH]c(=S)n3C)c3ccccc3n2)cc1	/	.	/	/	/	/
COc1ccc(Nc2ncnc3c2cnn3Cc2ccccc2)cc1	.	/	.	55	.	.
CS(=O)(=O)N1CCCC(C(=O)NCc2ccco2)C1 (stereo not drawn)	.	.	.	.	.	.
CCOc1ccc(N(CC(=O)N2CC=C(c3ccccc3)CC2)S(=O)(=O)c2c(C)noc2C)cc1	.	.	.	63.5	.	.
O=C(Nc1cccnc1)c1coc(=O)c2ccccc12	55	/	.	.	.	.
O=C(Nc1ccccc1)N1CCc2ccccc21	.	.	/	/	/	/
C/C(=N\Nc1ccc([N+](=O)[O-])cc1)c1cccc(N)c1	.	.	.	90	.	.
CCOC(=O)CC1=C(C(=O)OCC)C(c2cccs2)C(C#N)=C(N)O1 (stereo not drawn)	.	.	.	78.1	.	.
Cc1nnc(C)n1N1C(=O)c2cccc3cccc(c23)C1=O	.	.	81	62	.	.
O=C(Nc1ccccc1SCC1CSc2nc3ccccc3c(=O)n21)c1ccccc1Cl (stereo not drawn)	.	/	.	.	.	.
CCCCN(CC)C(=O)c1ccc(Cl)c(Cl)c1	.	.	.	84	.	.
Cc1cc(=O)[nH]c(NN=C(CC(C)C)CC(C)C)n1	/	.	/	/	/	/
COc1cccc(C2C3=C(CCCC3=O)Nc3nc(-c4cc(OC)c(OC)c(OC)c4)nn32)c1 (stereo not drawn)	.	.	.	62.0	.	.
SMILES	cytoskel mod	E-sel TNF inh	CYP2C9 inh	CYP2C19 inh	CYP2C9 act	CYP2C19 activ
Cc1noc(/C=C/N(C)C)c1S(=O)(=O)N(C)CC(=O)NC1CCCCC1	.	.	62	.	.	.
Cc1ccc(/C=C2\C(=O)Nc3ccccc32)o1	/	.	/	/	/	/
C=CCn1c(SCC(=O)NCc2ccc3c(c2)OCO3)nnc1C1COc2ccccc2O1 (stereo not drawn)	.	.	53	65	.	.
Cc1ccc2nc(CSc3nnc(Nc4ccccc4C)s3)cc(=O)n2c1	/	.	/	/	/	/
CC1CCN(CCCn2c(=S)[nH]c3ccccc3c2=O)CC1	.	.	.	.	.	.
Nc1nn(S(=O)(=O)c2ccccc2)cc1-c1ccc([N+](=O)[O-])cc1	/	.	/	/	/	/
CCCCC(=O)Nc1cccc(NC(=O)c2ccc(Br)o2)c1	.	.	93	70	.	.
COc1ccc(-c2cc(C(F)F)n3ncc(C(=O)N4CCSCC4)c3n2)cc1	.	.	76	.	.	.
O=C(CCN1C(=O)COc2ccccc21)NCCC1=CCCCC1	/	.	.	63	.	.
CCN(CC)S(=O)(=O)c1cccc(NC(=O)COC(=O)c2cc(C)oc2C)c1	.	.	96	64	.	.
COc1ccccc1N(CC(=O)Nc1cccnc1)S(=O)(=O)c1ccccc1	.	.	100	90	.	.
CCOC(=O)c1[nH]c2ccc(OC)cc2c1NC(=O)c1cccc(OC)c1	.	/	.	52	.	.
Cc1ccc(NC2=NCC(=O)N2Cc2ccc3c(c2)OCO3)cc1	/	.	86	88	.	.
O=C(CCc1nc2ccccc2[nH]1)Nc1ccc2c(c1)OCCO2	/	.	/	/	/	/
COc1ccc2nc(NC(=O)CCN3C(=O)c4ccccc4C3=O)sc2c1	.	.	.	.	.	.
CC(C)CC(=O)Nc1ccc(F)c(Cl)c1	.	.	.	.	.	.
Cc1cccc(NC(=S)NC(NC(=O)OCc2ccccc2)C(Cl)(Cl)Cl)c1 (stereo not drawn)	.	.	75.7	76.7	.	.
CCOC(=O)C1C(C)=CC(=O)CC1c1ccco1 (stereo not drawn)	.	.	.	.	.	.
CN1CCN(c2ncnc3sc(-c4ccccc4)cc23)CC1	/	.	/	/	/	/
CCOC(=O)C1C(=O)C=C(c2ccc(C)cc2)CC1c1ccco1 (stereo not drawn)	.	.	80	54	.	.
CCOC(=O)Nc1ccc2c(c1)N(C(=O)CN1CCN(C)CC1)c1ccccc1S2	.	.	.	58	.	.
O=S(=O)(c1cccs1)N1CCN(C/C=C/c2ccccc2)CC1	.	.	74	86	.	.
N#C/C(=C\c1ccc(N2CCCCC2)c([N+](=O)[O-])c1)c1nn(-c2ccccc2)c(N)c1C#N	/	.	/	/	/	/
NC(=O)c1ccsc1NC(=O)CSc1nc2ccccc2c(=O)n1CCCO	.	.	58	.	.	.
COc1ccc(CN2CCN(C(=O)c3cccnc3)CC2)cc1Br	.	/	.	93.6	.	.
SMILES	cytoskel mod	E-sel TNF inh	CYP2C9 inh	CYP2C19 inh	CYP2C9 act	CYP2C19 activ
CC(C)NC(=O)c1onc(CSc2ccc(F)c(F)c2)c1C(=O)O	.	.	76	.	.	.
Clc1ccc(/C=N/NC(=Nc2ccccc2)c2ccccn2)c(Cl)c1	.	.	.	.	.	.
COc1ccc(-c2nc(C#N)c(NCc3ccccc3Cl)o2)cc1OC	.	/	.	.	.	.
COc1ccc(-c2nnc(SC(C)C(=O)Nc3cccc(Cl)c3)o2)cc1 (stereo not drawn)	.	.	61	.	.	.
Cc1ccc(N2C(=O)C(c3c(C)[nH]n(-c4ccccc4)c3=O)(C(F)(F)F)C3=C2CC(C)(C)CC3=O)cc1 (stereo not drawn)	.	.	.	.	.	.
CC(C)(C)C(=O)NC(=S)Nc1cc(C(=O)O)ccc1Cl	.	.	.	.	.	.
N#CC1=C(N)NC(SCc2ccc(F)cc2)=C(C#N)C12CCCCC2	.	.	100.0	100.0	.	.
